Source: PubChem BioAssay AID1347074 (Center for Chemical Genomics, University of Michigan, 2019)
The campaign covered roughly 47,000 compounds. About 2,800 (6%) were called active. No stated cut-off is given here; in the data, active means z-score above about 3 (passing the limit was not always enough); inactive means the rest. The entries come from a sample that favours actives as a whole.

These compounds were tested against Endoribonuclease Dicer (Homo sapiens) (UniProt Q9UPY3) (assay: inhibitors of Dicer pre-microRNA processing, primary screen, biochemical, cat-ELCCA, chemiluminescence (AID 1347074;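 further: plate controls were vehicle for no effect and no enzyme for full effect; higher signal means more uncleaved substrate so more Dicer inhibition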)). Conditions: cat-ELCCA pre-miR-21 Dicer processing, at 25 µM, hits give high values.
Endoribonuclease Dicer (Homo sapiens), sequence (Q9UPY3 whole entry, looked up): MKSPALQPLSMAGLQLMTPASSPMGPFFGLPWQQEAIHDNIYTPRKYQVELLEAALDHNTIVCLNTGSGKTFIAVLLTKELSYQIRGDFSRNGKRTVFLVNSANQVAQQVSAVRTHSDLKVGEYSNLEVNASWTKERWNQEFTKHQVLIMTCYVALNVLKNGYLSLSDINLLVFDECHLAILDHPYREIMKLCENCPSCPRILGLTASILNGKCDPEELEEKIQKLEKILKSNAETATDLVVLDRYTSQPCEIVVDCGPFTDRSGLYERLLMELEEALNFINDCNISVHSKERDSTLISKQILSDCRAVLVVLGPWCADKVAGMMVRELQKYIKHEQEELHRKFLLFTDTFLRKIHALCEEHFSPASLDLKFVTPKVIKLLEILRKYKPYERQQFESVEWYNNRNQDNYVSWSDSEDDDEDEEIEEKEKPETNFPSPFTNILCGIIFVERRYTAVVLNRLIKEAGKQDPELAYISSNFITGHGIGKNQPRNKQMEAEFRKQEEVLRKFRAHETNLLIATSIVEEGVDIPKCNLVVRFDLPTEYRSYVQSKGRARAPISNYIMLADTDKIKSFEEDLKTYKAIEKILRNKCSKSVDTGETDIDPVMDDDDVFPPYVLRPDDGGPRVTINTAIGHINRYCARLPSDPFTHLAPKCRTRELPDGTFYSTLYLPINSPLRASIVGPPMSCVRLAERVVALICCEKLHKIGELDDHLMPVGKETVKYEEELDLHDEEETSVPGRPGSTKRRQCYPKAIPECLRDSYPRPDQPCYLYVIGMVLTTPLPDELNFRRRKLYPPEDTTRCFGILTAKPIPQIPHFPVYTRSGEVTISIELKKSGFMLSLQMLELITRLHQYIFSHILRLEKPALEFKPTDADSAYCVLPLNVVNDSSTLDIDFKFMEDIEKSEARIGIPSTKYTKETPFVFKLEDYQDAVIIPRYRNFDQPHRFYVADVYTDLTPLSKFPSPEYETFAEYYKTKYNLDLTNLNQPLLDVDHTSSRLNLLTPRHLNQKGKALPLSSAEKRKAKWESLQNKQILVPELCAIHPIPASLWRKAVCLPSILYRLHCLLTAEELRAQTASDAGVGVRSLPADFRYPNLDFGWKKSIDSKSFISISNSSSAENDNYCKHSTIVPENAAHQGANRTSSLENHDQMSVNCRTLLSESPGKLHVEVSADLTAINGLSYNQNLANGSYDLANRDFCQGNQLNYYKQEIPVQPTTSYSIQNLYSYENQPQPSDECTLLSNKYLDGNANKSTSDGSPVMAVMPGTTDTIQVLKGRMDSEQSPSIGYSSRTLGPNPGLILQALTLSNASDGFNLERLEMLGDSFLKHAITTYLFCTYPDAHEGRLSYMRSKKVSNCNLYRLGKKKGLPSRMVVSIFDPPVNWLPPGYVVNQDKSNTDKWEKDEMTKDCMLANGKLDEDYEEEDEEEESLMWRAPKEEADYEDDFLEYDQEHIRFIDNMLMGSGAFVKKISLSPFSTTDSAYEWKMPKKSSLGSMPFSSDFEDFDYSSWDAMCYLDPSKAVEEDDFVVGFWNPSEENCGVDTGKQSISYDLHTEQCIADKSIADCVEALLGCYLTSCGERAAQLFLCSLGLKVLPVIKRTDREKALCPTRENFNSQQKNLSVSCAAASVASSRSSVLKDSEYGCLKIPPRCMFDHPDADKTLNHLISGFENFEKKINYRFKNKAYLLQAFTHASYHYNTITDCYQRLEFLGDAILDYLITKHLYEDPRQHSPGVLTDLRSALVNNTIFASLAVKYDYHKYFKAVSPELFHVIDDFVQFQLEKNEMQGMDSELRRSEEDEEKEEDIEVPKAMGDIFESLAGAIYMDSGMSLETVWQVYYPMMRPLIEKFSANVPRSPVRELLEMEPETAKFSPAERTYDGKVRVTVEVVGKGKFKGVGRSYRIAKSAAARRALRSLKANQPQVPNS

SMILES	z-score
O=C1C(=O)N(c2cccnc2)C(c2ccc(Br)cc2)/C1=C(\O)c1ccc(Cl)cc1 (stereo not given)	0.32 (inactive)
CCCCc1ccc(-n2c(-c3ccc(F)cc3)coc2=O)cc1	9.25 (active)
FC(F)(F)c1ccnc(NCCNc2nccc(C(F)(F)F)n2)c1	-0.42 (inactive)
CCOC(=O)C(C)Oc1ccc2c(=O)c(-c3ccc(OC)c(OC)c3)c(C(F)(F)F)oc2c1 (stereo not given)	0.03 (inactive)
CN(C)C(=O)Sc1nnc(C2CC2)n1-c1ccc(Cl)cc1	15.9 (inactive)
CSc1sc(C(=O)c2ccc(Cl)cc2)c2c1C(=O)CCC2	-1.08 (inactive)
Cc1cc(NC(=O)CC(CC(=O)O)c2ccccc2)n(C)n1 (stereo not given)	-1.02 (inactive)
Nc1c(C(=O)c2ccc(Cl)cc2)sc2nc(-c3cccs3)cc(C(F)(F)F)c12	4.28 (active)
O=C(NC(=O)c1c(F)cccc1F)Nc1ccc(Br)cc1F	0.21 (inactive)
CCOC(=O)N/N=C/c1ccccc1Cl	-1.05 (inactive)
O=C(CN1C(=O)c2ccccc2S1(=O)=O)NC1CCCCC1	1.13 (inactive)
O=C(CSCc1c(F)cccc1Cl)NCc1ccc2c(c1)OCO2	1.3 (inactive)
CCOc1ccc(NS(=O)(=O)c2ccc(Cl)cc2)cc1	0.5 (inactive)
COc1cccc(CNCc2ccc3c(c2)OCO3)c1	0.54 (inactive)
O=C(O)C1CC(=O)N(c2cccc(Cl)c2)C1 (stereo not given)	8.4 (active)
CN(C)C(=O)Nc1ccc(C(C)(C)C)cc1	0.46 (inactive)
CN(C)c1ccc(NC(=O)CSc2nc(-c3ccco3)cc(C(F)(F)F)n2)cc1	-1.78 (inactive)
Cc1ncc([N+](=O)[O-])n1CCOC(=O)c1ccc(Br)cc1	-0.13 (inactive)
CCCCC1(C2CC(=O)N(c3ccccc3)C2=O)C(=O)N(c2ccccc2)N(c2ccccc2)C1=O (stereo not given)	1.04 (inactive)
O=C1OC2(CCCCC2)OC1c1ccccc1 (stereo not given)	3.75 (active)
O=C(O)C1C2C=CC(C2)C1C(=O)N1CCN(CCO)CC1 (stereo not given)	3.56 (active)
CCOC(=O)C1=C(C)NC2=C(C(=O)c3ccccc32)C1c1cc(Br)c(OC)c(OC)c1 (stereo not given)	1.14 (inactive)

SMILES	z-score
Cc1nc(N/N=C2\CCCc3ccccc32)sc1C	0.78 (inactive)
CC(C)(C)NC(=O)NCCCN1CCOCC1	0.22 (inactive)
Cc1ccc(S(=O)(=O)Nc2ccc(F)cc2NS(=O)(=O)c2ccc(C)cc2)cc1	15.1 (active)
CCOC(=O)c1[nH]c2ccc([N+](=O)[O-])cc2c1CCC(=O)O	0.9 (inactive)
CC1(C)Cc2c(sc3ncn4nc(-c5ccco5)nc4c23)C(C)(C)N1	0.09 (inactive)
CCOC(=O)Cc1csc(NC(=O)Nc2ccccc2)n1	-0.51 (inactive)
Cc1oc2ccc(NS(=O)(=O)c3ccc4c5c(cccc35)C(=O)N4)cc2c1C(=O)OC(C)C	2.44 (inactive)
O=C(CSc1nc2c(c(C(F)(F)F)n1)CCc1ccccc1-2)N1CCOCC1	0.53 (inactive)
CC12c3ccccc3C(c3ccccc31)C1C(=O)N(c3ccc(C(=O)O)cc3)C(=O)C12 (stereo not given)	0.79 (inactive)
CCN1C(=O)C2(/C(=C(/O)c3ccc(C)c(F)c3)C(=O)C(=O)N2CCCOC)c2ccccc21 (stereo not given)	-0.56 (inactive)
CCN1C(=O)C2(/C(=C(/O)c3ccccc3)C(=O)C(=O)N2CCCOC)c2ccccc21 (stereo not given)	3.53 (active)
O=C(NCc1ccccc1)c1cc2sccc2s1	3.86 (active)
O=C1c2oc3ccccc3c(=O)c2C(c2cccc(O)c2)N1c1ccccn1 (stereo not given)	3.7 (active)
COc1cccc(C2Nc3cccc4cccc(c34)N2)c1OC	3.14 (active)
COc1ccc(OC)c(NC(=O)Cn2cc(C(=O)C3CC3)c3ccccc32)c1	0.03 (inactive)
COc1cc(C2c3c(oc4ccc(F)cc4c3=O)C(=O)N2Cc2ccccc2)ccc1O (stereo not given)	2.47 (inactive)
COc1ccc(-c2cc(C(F)(F)F)n3ncnc3n2)cc1OC	4.99 (active)
CCc1c(C)nc2cc(-c3ccc(Br)cc3)[nH]n2c1=O	1.4 (inactive)
CC1=C(C(=O)OC2CCCCC2)C(c2cccnc2)C2=C(CCCC2=O)N1 (stereo not given)	-0.48 (inactive)
OCC(O)Cn1c2ccccc2c2ccccc21 (stereo not given)	-0.45 (inactive)
COC(=O)c1ccc(S(=O)(=O)NCc2ccccc2)n1C	1.21 (inactive)
COC(=O)C(C(=O)OC)=C(SC)SC	-1.16 (inactive)

SMILES	z-score
O=C(c1cccs1)c1nn(-c2ccccc2)c2nc(=O)c(Cc3ccc(Cl)cc3)nn12	-0.23 (inactive)
NS(=O)(=O)c1ccc2c(c1)OCCO2	-0.87 (inactive)
Cn1nccc1NC(=O)CC(CC(=O)O)c1ccccc1 (stereo not given)	-0.73 (inactive)
CCCCC(=O)N(c1ccc2oc(=O)sc2c1)S(=O)(=O)c1ccc(F)cc1	3.38 (active)
Cc1ccc(S(=O)(=O)Nc2ccc3ncccc3c2)cc1	0.32 (inactive)
Cn1c(=O)c(C#N)c(O)c2ccccc21	0.83 (inactive)
CC(=O)NC(Cc1c[nH]c2ccccc12)C(=O)O (stereo not given)	2.44 (inactive)
CCCN1C(=O)C(O)(CC(=O)c2ccc(C(C)(C)C)cc2)c2ccccc21 (stereo not given)	-0.52 (inactive)
COC(=O)c1ccc(/C=C/c2nc3cc(C)c(C)cc3o2)cc1	-0.26 (inactive)
Cn1c2c(c(=O)n(C)c1=O)C(c1ccc(F)cc1)C1=C(N2)c2ccccc2C1=O (stereo not given)	1.52 (inactive)
CCCCN1C(=O)C2(/C(=C(/O)c3ccc(F)cc3)C(=O)C(=O)N2CCCOC)c2ccccc21 (stereo not given)	2.27 (inactive)
O=C(Oc1ccc(Br)cc1)c1cccnc1	5.46 (active)
CC1=C(C(=O)OCC2CCCO2)C(c2ccc(-c3ccccc3)cc2)C2=C(CCCC2=O)N1 (stereo not given)	1.9 (inactive)
O=S(=O)(c1cc(Cl)ccc1Cl)N1c2ccccc2OC1c1ccc(Cl)c(Cl)c1 (stereo not given)	-0.36 (inactive)
c1ccc(CN2CCN(Cc3cn[nH]c3-c3ccccc3)CC2)cc1	-2.57 (inactive)
O=C(c1cccnc1)N(c1ccc2oc(=O)sc2c1)S(=O)(=O)c1ccccc1	3.74 (active)
CS(=O)(=O)N1N=C(c2c(-c3ccccc3)c3cc(Cl)ccc3[nH]c2=O)CC1c1cccs1 (stereo not given)	0.27 (inactive)
O=C(NNc1nc(-c2ccc(F)cc2)cs1)c1ccc(Cl)cc1	5.33 (active)
CN(C)/C=C/c1nnnn1-c1ccc(Br)cc1	2.13 (inactive)
O=C(Nc1ccccc1)O/N=C1\CCSC1	0.99 (inactive)
CCn1c(CN2C(=O)CSc3ccccc32)n[nH]c1=S	0.75 (inactive)
